# Among all 5,500 compounds or so, about 2,000 (36%) were called active. Not shown: some 18% with an inconclusive outcome. The list shows a part of the results. A number with no mark means an inactive call. Cut-off read from the data, not from the text of the source: active = normalized growth mostly below about 0.91 (no sharp cut-off); inconclusive = no clear call, values can overlap the other calls; inactive = mostly above about 0.92.
# Assay: chemical genetic growth profiling, strain panel (AID 1159580);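 note: tested at 20 µM; growth read once vehicle control cultures reached saturation at 30 °C; 1 = growth at the plate median or of vehicle wells; lower values mean less growth of the strain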
# Conditions: S. cerevisiae deletion strains, growth OD
smiles,measurement,setting,value
COC1C(O)C(O[C@H]2CC[C@]3(C=O)C4C(CC[C@]3(O)C2)[C@@]2(O)CC[C@H](C3=CC(=O)OC3)[C@@]2(C)C[C@H]4OC(C)=O)OC(C)C1OC(C)=O (some centres undefined),normalized growth,"locus YAL021C, strain ccr4, hits give low values",0.977
same,normalized growth,"locus YAL026C, strain drs2, hits give low values",1.02
same,normalized growth,"locus YAL030W, strain snc1, hits give low values",0.977
same,normalized growth,"locus YBL061C, strain skt5, hits give low values",1.02
same,normalized growth,"locus YBR009C, strain hhf1, hits give low values",0.973
same,normalized growth,"locus YBR021W, strain FUR4, hits give low values",1.02
same,normalized growth,"locus YBR023C, strain chs3, hits give low values",1.01
same,normalized growth,"locus YBR171W, strain sec66, hits give low values",1.04
same,normalized growth,"locus YBR229C, strain ROT2, hits give low values",1.02
same,normalized growth,"locus YBR231C, strain swc5, hits give low values",1
same,normalized growth,"locus YBR279W, strain paf1, hits give low values",1.01
same,normalized growth,"locus YCL011C, strain gbp2, hits give low values",1
same,normalized growth,"locus YCL016C, strain dcc1, hits give low values",1
same,normalized growth,"locus YCL029C, strain bik1, hits give low values",1.05
same,normalized growth,"locus YCL069W, strain vba3, hits give low values",1.01
same,normalized growth,"locus YCR088W, strain abp1, hits give low values",1.02
same,normalized growth,"locus YDL005C, strain med2, hits give low values",1.01
same,normalized growth,"locus YDL035C, strain GPR1, hits give low values",1.03
same,normalized growth,"locus YDL040C, strain nat1, hits give low values",1.03
same,normalized growth,"locus YDL074C, strain BRE1, hits give low values",1.04
same,normalized growth,"locus YDL101C, strain DUN1, hits give low values",1.02
same,normalized growth,"locus YDL134C, strain PPH21, hits give low values",1.03
same,normalized growth,"locus YDL185W, strain tfp1, hits give low values",1.01
same,normalized growth,"locus YDL192W, strain arf1, hits give low values",1.03
same,normalized growth,"locus YDR001C, strain nth1, hits give low values",1.02
same,normalized growth,"locus YDR069C, strain doa4, hits give low values",0.951
same,normalized growth,"locus YDR101C, strain arx1, hits give low values",1.04
same,normalized growth,"locus YDR137W, strain rgp1, hits give low values",1.04
same,normalized growth,"locus YDR159W, strain sac3, hits give low values",0.966
same,normalized growth,"locus YDR162C, strain NBP2, hits give low values",1.06
same,normalized growth,"locus YDR195W, strain ref2",1.01
same,normalized growth,"locus YDR297W, strain sur2, hits give low values",0.956
same,normalized growth,"locus YDR318W, strain mcm21, hits give low values",1.03
same,normalized growth,"locus YDR334W, strain swr1, hits give low values",1.02
same,normalized growth,"locus YDR335W, strain msn5, hits give low values",0.982
same,normalized growth,"locus YDR388W, hits give low values",1.07
same,normalized growth,"locus YDR392W, strain spt3, hits give low values",1.04
same,normalized growth,"locus YDR502C, strain sam2, hits give low values",1.03
same,normalized growth,"locus YEL003W, strain gim4, hits give low values",1.02
same,normalized growth,"locus YEL037C, strain rad23, hits give low values",1.01
same,normalized growth,"locus YEL061C, strain CIN8 (second series), hits give low values",1.02
same,normalized growth,"locus YER015W, strain faa2, hits give low values",1
same,normalized growth,"locus YER016W, strain bim1, hits give low values",1.01
same,normalized growth,"locus YER110C, hits give low values",1.09
same,normalized growth,"locus YER111C, strain swi4, hits give low values",1.02
same,normalized growth,"locus YER155C, strain BEM2 (second series), hits give low values",1.04
same,normalized growth,"locus YER155C, strain BEM2, hits give low values",1.03
same,normalized growth,"locus YER167W, strain BCK2, hits give low values",1.03
same,normalized growth,"locus YFR010W, strain ubp6, hits give low values",1.04
same,normalized growth,"locus YGL078C, strain dbp3, hits give low values",1.03
same,normalized growth,"locus YGL167C, strain pmr1, hits give low values",1.02
same,normalized growth,"locus YGL173C, strain kem1, hits give low values",1.03
same,normalized growth,"locus YGL227W, strain vid30, hits give low values",1.02
same,normalized growth,"locus YGL240W, strain doc1, hits give low values",0.973
same,normalized growth,"locus YGL248W, strain PDE1, hits give low values",1.04
same,normalized growth,"locus YGL253W, strain hxk2, hits give low values",0.984
same,normalized growth,"locus YGR135W, strain pre9, hits give low values",1.03
same,normalized growth,"locus YGR252W, strain gcn5, hits give low values",1.22
same,normalized growth,"locus YHR013C, strain ard1, hits give low values",1.01
same,normalized growth,"locus YHR027C, strain rpn1, hits give low values",0.996
same,normalized growth,"locus YHR079C, strain IRE1 (second series), hits give low values",1.01
same,normalized growth,"locus YHR094C, strain hxt1, hits give low values",1.11 [resistant] (active)
same,normalized growth,"locus YHR129C, strain ARP1, hits give low values",1.03
same,normalized growth,"locus YHR142W, strain chs7, hits give low values",1.03
same,normalized growth,"locus YHR200W, strain rpn10, hits give low values",1.04
same,normalized growth,"locus YIL066C, strain RNR3, hits give low values",1.04
same,normalized growth,"locus YIL073C, strain SPO22, hits give low values",1.1
same,normalized growth,"locus YIL125W, strain kgd1, hits give low values",0.996
same,normalized growth,"locus YIR030C, strain dcg1, hits give low values",1.01
same,normalized growth,"locus YJL092W, strain hpr5, hits give low values",1.02
same,normalized growth,"locus YJL095W, strain BCK1 (second series), hits give low values",0.974
same,normalized growth,"locus YJL095W, strain BCK1, hits give low values",1.07
same,normalized growth,"locus YJL115W, strain asf1, hits give low values",1.01
same,normalized growth,"locus YJL129C, strain trk1, hits give low values",1.04
same,normalized growth,"locus YJL134W, strain LCB3, hits give low values",1.01
same,normalized growth,"locus YJL154C, strain vps35, hits give low values",1.01
same,normalized growth,"locus YJL164C, strain tpk1, hits give low values",1.02
same,normalized growth,"locus YJL166W, strain qcr8, hits give low values",0.991
same,normalized growth,"locus YJL168C, strain set2, hits give low values",1.03
same,normalized growth,"locus YJL187C, strain SWE1 (second series), hits give low values",1.03
same,normalized growth,"locus YJR043C, strain POL32, hits give low values",1.02
same,normalized growth,"locus YJR075W, strain HOC1, hits give low values",1.01
same,normalized growth,"locus YKL009W, strain mrt4, hits give low values",0.959
same,normalized growth,"locus YKL068W, hits give low values",1.1 [resistant] (active)
same,normalized growth,"locus YKL085W, strain MDH1 (second series), hits give low values",1.1 [resistant] (active)
same,normalized growth,"locus YKL085W, strain MDH1, hits give low values",1.1 [resistant] (active)
same,normalized growth,"locus YKL160W, strain elf1, hits give low values",1.02
same,normalized growth,"locus YKR001C, strain vps1, hits give low values",1.02
same,normalized growth,"locus YKR026C, strain gcn3, hits give low values",1.02
same,normalized growth,"locus YKR091W, strain srl3, hits give low values",1.02
same,normalized growth,"locus YLL001W, strain dnm1, hits give low values",1.02
same,normalized growth,"locus YLL026W, hits give low values",1
same,normalized growth,"locus YLL041C, strain sdh2, hits give low values",0.985
same,normalized growth,"locus YLR027C, strain aat2, hits give low values",0.979
same,normalized growth,"locus YLR039C, strain RIC1, hits give low values",1.1
same,normalized growth,"locus YLR058C, strain SHM2, hits give low values",1.02
same,normalized growth,"locus YLR102C, strain apc9, hits give low values",1.17 [resistant] (active)
same,normalized growth,"locus YLR221C, strain rsa3, hits give low values",0.988
same,normalized growth,"locus YLR258W, strain gsy2, hits give low values",0.973
same,normalized growth,"locus YLR262C, strain YPT6 (second series), hits give low values",1.05
same,normalized growth,"locus YLR268W, strain sec22, hits give low values",1.03
same,normalized growth,"locus YLR320W, strain mms22, hits give low values",1.02
same,normalized growth,"locus YLR342W, strain FKS1, hits give low values",1.01
same,normalized growth,"locus YLR357W, strain rsc2, hits give low values",1.03
same,normalized growth,"locus YLR370C, strain arc18, hits give low values",0.98
same,normalized growth,"locus YLR371W, strain rom2, hits give low values",1.16 [resistant] (active)
same,normalized growth,"locus YLR384C, strain iki3, hits give low values",0.987
same,normalized growth,"locus YLR418C, strain cdc73, hits give low values",1.02
same,normalized growth,"locus YML016C, strain PPZ1, hits give low values",1.02
same,normalized growth,"locus YML032C, strain rad52, hits give low values",1.03
same,normalized growth,"locus YML120C, strain ndi1, hits give low values",0.969
same,normalized growth,"locus YML124C, strain tub3, hits give low values",1.02
same,normalized growth,"locus YMR058W, strain fet3, hits give low values",1.02
same,normalized growth,"locus YMR078C, strain ctf18, hits give low values",1.07
same,normalized growth,"locus YMR125W, strain sto1, hits give low values",1.02
same,normalized growth,"locus YMR129W, hits give low values",0.978
same,normalized growth,"locus YMR205C, strain PFK2, hits give low values",0.986
same,normalized growth,"locus YMR223W, strain ubp8, hits give low values",1.01
same,normalized growth,"locus YMR231W, strain pep5, hits give low values",1.02
same,normalized growth,"locus YMR263W, strain SAP30, hits give low values",1.04
same,normalized growth,"locus YMR307W, strain GAS1, hits give low values",1.07
same,normalized growth,"locus YNL067W, strain RPL9B, hits give low values",1.02
same,normalized growth,"locus YNL071W, strain lat1, hits give low values",1.03
same,normalized growth,"locus YNL209W, strain ssb2, hits give low values",0.994
same,normalized growth,"locus YNL233W, strain BNI4, hits give low values",1.04
same,normalized growth,"locus YNL248C, strain rpa49, hits give low values",1.01
same,normalized growth,"locus YNL250W, strain rad50, hits give low values",1.04
same,normalized growth,"locus YNL271C, strain bni1, hits give low values",1.02
same,normalized growth,"locus YNL298W, strain CLA4, hits give low values",1.07
same,normalized growth,"locus YNL307C, strain MCK1, hits give low values",1.12 [resistant] (active)
same,normalized growth,"locus YNL322C, strain KRE1 (second series), hits give low values",1.02
same,normalized growth,"locus YNR049C, strain mso1, hits give low values",0.972
same,normalized growth,"locus YNR052C, strain pop2, hits give low values",1.13 [resistant] (active)
same,normalized growth,"locus YOL012C, strain htz1",1.05
same,normalized growth,"locus YOL147C, strain pex11, hits give low values",1.02
same,normalized growth,"locus YOR001W, strain rrp6, hits give low values",0.97
same,normalized growth,"locus YOR061W, strain CKA2, hits give low values",1.04
same,normalized growth,"locus YOR069W, strain VPS5, hits give low values",1.02
same,normalized growth,"locus YOR070C, strain gyp1, hits give low values",0.989
same,normalized growth,"locus YOR080W, strain dia2, hits give low values",1.01
same,normalized growth,"locus YOR083W, strain WHI5, hits give low values",1.03
same,normalized growth,"locus YOR106W, strain vam3, hits give low values",1.01
same,normalized growth,"locus YOR136W, strain idh2, hits give low values",1.03
same,normalized growth,"locus YOR144C, strain elg1, hits give low values",1.03
same,normalized growth,"locus YOR184W, strain ser1, hits give low values",1.05
same,normalized growth,"locus YOR265W, strain rbl2, hits give low values",0.993
same,normalized growth,"locus YOR270C, strain vph1, hits give low values",1.04
same,normalized growth,"locus YOR290C, strain snf2, hits give low values",1.03
same,normalized growth,"locus YOR316C, strain cot1, hits give low values",1.08
same,normalized growth,"locus YPL051W, strain arl3, hits give low values",1.02
same,normalized growth,"locus YPL078C, strain atp4, hits give low values",1.01
same,normalized growth,"locus YPL106C, strain sse1, hits give low values",1.05
same,normalized growth,"locus YPL240C, strain hsp82, hits give low values",1.01
same,normalized growth,"locus YPL241C, strain CIN2, hits give low values",1.01
same,normalized growth,"locus YPR119W, strain clb2, hits give low values",1.11 [resistant] (active)
same,normalized growth,"locus YPR141C, strain kar3, hits give low values",0.98
same,normalized growth,"locus YPR163C, strain tif3, hits give low values",1.03
same,normalized growth,"locus YPR167C, strain met16, hits give low values",1.02
same,normalized growth,"strain wtn01, hits give low values",1.02
